Drawing on PubChem BioAssay (NCI), this text covers growth inhibition for 36 molecules.

This is part of a sample that, as a whole, favours compounds with a hit. Of some 79,000 tested, about 15% had one in any assay. A number with no mark means an inactive call. Calls of active or inactive are those of the source. Rule as the data show it: active = growth inhibition above about 70%; inactive = the rest.

Assay [1] is described as follows: NCI Yeast Anticancer Drug Screen. Data for the rad50 strain (AID 155).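 Also: 0% = growth of vehicle-only cultures of the same strain.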 The following applies: S. cerevisiae rad50 strain growth inhibition; at 50.0 µM; active compounds read high. The gist of the method: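 A DNA repair-deficient yeast mutant serves as the test organism; compound-induced growth inhibition is calculated against vehicle-treated cells.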
A short description of assay [2]: NCI Yeast Anticancer Drug Screen. Data for the mec2-1 strain (AID 157). Particulars: S. cerevisiae mec2-1 strain, at 50.0 µM, active compounds read high. The gist of the method: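 Mutant yeast (mec2-1) grown with compound; growth inhibition relative to vehicle control reported.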
A short description of assay [3]: NCI Yeast Anticancer Drug Screen. Data for the sgs1 mgt1 strain (AID 161).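 Also: 0% = growth of cultures given vehicle only.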 Particulars: S. cerevisiae sgs1 mgt1 strain, at 50.0 µM, active compounds read high. The gist of the method:
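Yeast cells carrying a defined DNA-repair defect were exposed to test compounds. Growth inhibition was measured relative to vehicle-treated controls.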

Assay [4] is described as follows: NCI Yeast Anticancer Drug Screen. Data for the cln2 rad14 strain (AID 165).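 Also: 0% = growth equal to vehicle treated cultures.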 Particulars: S. cerevisiae cln2 rad14 strain, at 50.0 µM, active compounds read high. The gist of the method:
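Readout is yeast growth inhibition versus vehicle-treated controls, using a strain with cln2 and rad14 alterations exposed to compound.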

Assay [5] is described as follows: NCI Yeast Anticancer Drug Screen. Data for the bub3 strain (AID 167). Particulars: S. cerevisiae bub3 mutant strain, at 50.0 µM, active compounds read high. The gist of the method: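 Inhibition values come from growth of compound-treated mutant yeast normalised to vehicle-treated controls.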
A short description of assay [6]: NCI Yeast Anticancer Drug Screen. Data for the mlh1 rad18 strain (AID 175). The following applies: S. cerevisiae mlh1 rad18 strain growth inhibition; at 50.0 µM; active compounds read high. The gist of the method: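 Genetically defined yeast (DNA repair-deficient) exposed to compounds; growth inhibition determined relative to vehicle.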

As to `Cc1cccc(NC(=O)c2cccc([N+](=O)[O-])c2O)c1C`, the growth inhibition in assay [1] is 3.1%; in assay [2], 9.05%; in assay [3], 14.2%; in assay [4] it was 11.8%; in assay [5], -2.7%; in assay [6], -87%.
In the case of `CCCCCCCCSc1nc(Nc2cc(C(C)(C)C)c(O)c(C(C)(C)C)c2)nc(SCCCCCCCC)n1`, the growth inhibition in assay [1] was 41.6%; in assay [2] it was 1.95%; in assay [3], 13.1%; in assay [4] it was 34.1%; in assay [5] it was -0.9%; in assay [6], 28.4%.
On to `NC(=O)NC12CC3CC(CC(F)(C3)C1)C2`, for which the growth inhibition in assay [1] is -19.6%; in assay [2] it was -29.1%; in assay [3], -29.7%; in assay [4] it was -0.95%; in assay [5] it was -47.5%; in assay [6] it was -9.85%.
For `CC(=O)c1ccc(C(=O)O)cc1`, the growth inhibition in assay [1] is 13.7%; in assay [2] it was -11.6%; in assay [3], 2.45%; in assay [4], -0.15%; in assay [5] it was -4.3%; in assay [6], 6.15%.
With `O=C(O)C(c1ccccc1)C1(O)CC2CCC1C2` (stereo unspecified), the growth inhibition in assay [1] was -38%; in assay [2] it was -45.5%; in assay [3], -36.6%; in assay [4] it was -10.7%; in assay [5], -56%; in assay [6] it was -54.5%.
As for `CC(=O)NC(Cc1ccccc1)/C(C)=N\O` (stereo unspecified), the growth inhibition in assay [1] was -3.15%; in assay [2], -2.05%; in assay [3], -2.65%; in assay [4], -15.2%; in assay [5], 5.25%; in assay [6], 4.8%.
Regarding `C=CC(C)(C)C1=CC(=O)C(OC)=CC1=O`, the growth inhibition in assay [1] was 1.75%; in assay [2], -6.15%; in assay [3], -3.7%; in assay [4], -54.9%; in assay [5], 4.15%; in assay [6] it was -6.65%.
On to `CCCCCCCCCCCCOc1ccc(C(C)(C)C)cc1`, for which the growth inhibition was -12.2% in assay [1]; -12.8% in assay [2]; -22.1% in assay [3]; 7.85% in assay [4]; -36.8% in assay [5]; -11.7% in assay [6].
On to `COc1ccc(NC(=O)C(F)(F)F)cc1`, for which the growth inhibition in assay [1] was 9.3%; in assay [2], 3.85%; in assay [3], 10.4%; in assay [4], -2.2%; in assay [5], 0.55%; in assay [6], 1.75%.
Take `CCCCC1NC(=O)OC1=O` (stereo unspecified): the growth inhibition in assay [1] was -23.6%; in assay [2] it was -31.4%; in assay [3], -11.2%; in assay [4] it was 1.9%; in assay [5], -20.2%; in assay [6], -33.4%.
Regarding `Cc1cc2c(cc1Cl)SC(N/N=C(\N)c1ccc(Cl)cc1)=NS2(=O)=O`, the growth inhibition is -34.2% in assay [1]; -0.8% in assay [2]; -12.3% in assay [3]; -16.2% in assay [4]; -14.4% in assay [5]; -8.1% in assay [6].
In the case of `CC1(C)CC[C@]2(C(=O)O)CC[C@]3(C)C(=CC[C@@H]4[C@@]5(C)CC[C@@H]6OC(C)(C)OC[C@@]6(C)[C@@H]5CC[C@]43C)[C@H]2C1`, the growth inhibition in assay [1] is 3.7%; in assay [2], 10.8%; in assay [3], -19.9%; in assay [4] it was -5.1%; in assay [5], -8.65%; in assay [6], -62.6%.
As to `CC(C)CCCC(C)C1CCC2C3CC=C4CC(C(=O)O)CCC4C3CCC12C` (stereo unspecified), the growth inhibition in assay [1] is 26.8%; in assay [2], 21.6%; in assay [3] it was 14.1%; in assay [4], 21.2%; in assay [5] it was -3.5%; in assay [6] it was 22.6%.
Turning to `Cc1cc(O)c2c(c1)C(=O)c1c(-c3ccc(O)c4c3C(=O)c3c(O)c(C)cc(O)c3C4=O)ccc(O)c1C2=O`, the growth inhibition is -30.7% in assay [1]; -19.8% in assay [2]; -17.1% in assay [3]; 9.05% in assay [4]; -26.8% in assay [5]; -24.4% in assay [6].
In the case of `CCCCCCCCCCCCCCCCCC(=O)N1C(=O)c2ccccc2C1=O`, the growth inhibition in assay [1] was 22.6%; in assay [2], 2.35%; in assay [3], 6.75%; in assay [4], -8.85%; in assay [5] it was -2.65%; in assay [6] it was 29.9%.
Turning to `C#CCOc1ccc(C(F)(F)F)cc1`, the growth inhibition in assay [1] is -8.1%; in assay [2] it was -15.4%; in assay [3], -1.6%; in assay [4], -17.4%; in assay [5], 15.4%; in assay [6], -2.05%.
In the case of `CC1(C=O)CCCC2(C)[C@@H]1CCC13CC(CC[C@H]12)C(C(=O)O)C3` (stereo partly specified), the growth inhibition in assay [1] is 28.9%; in assay [2], 30.6%; in assay [3] it was 22.6%; in assay [4] it was 14.3%; in assay [5], 26.8%; in assay [6], 16.7%.
For `CN1N=C2c3ccccc3OC(c3ccccc3)[C@H]2C1c1ccccc1` (stereo partly specified), the growth inhibition was -46.8% in assay [1]; -47.2% in assay [2]; -40.2% in assay [3]; -3.8% in assay [4]; -61.4% in assay [5]; -41.7% in assay [6].
In the case of `O=c1[nH]c(=O)n(COCc2ccccc2)c2ccc(Br)cc12`, the growth inhibition in assay [1] was -7.55%; in assay [2] it was -9.5%; in assay [3] it was -2.75%; in assay [4] it was -20.4%; in assay [5], -6.95%; in assay [6], -61.5%.
As for `COc1ccccc1NC(=O)C1=C(C)NC(C)=C(C(=O)Nc2ccccc2OC)C1c1c(Cl)cccc1Cl`, the growth inhibition in assay [1] is 15.6%; in assay [2] it was 3.75%; in assay [3] it was -11.8%; in assay [4], -6.05%; in assay [5], 0.2%; in assay [6], 26.6%.
For `CCN1C(=O)/C(=C/c2cc([N+](=O)[O-])ccc2OCC(=O)O)SC1=S`, the growth inhibition is -1.85% in assay [1]; -11.3% in assay [2]; 3.5% in assay [3]; -42.8% in assay [4]; 2.55% in assay [5]; 1.4% in assay [6].
Turning to `CC1=CNNc2ccccc21`, the growth inhibition in assay [1] was -2.6%; in assay [2], 1.45%; in assay [3], -4.6%; in assay [4], 8%; in assay [5], -14.4%; in assay [6], 5.1%.
For `O=[N+]([O-])c1ccc(N=Nc2ccc(O)c3c(O)cc(S(=O)(=O)O)cc23)cc1S(=O)(=O)O`, the growth inhibition in assay [1] was 30.6%; in assay [2], 9%; in assay [3], 6.85%; in assay [4], -24.8%; in assay [5], -11.4%; in assay [6], 50.1%.
As to `COc1cc(C=O)cc(Br)c1O`, the growth inhibition in assay [1] was 13.3%; in assay [2], -3.55%; in assay [3], 34.1%; in assay [4], -8.45%; in assay [5] it was -19.7%; in assay [6], 34.4%.
In the case of `CCOC(=O)C(NC(=O)c1cccc(Cl)c1)(N1CCN(c2cc3c(cc2F)c(=O)c(C(=O)O)cn3CC)CC1)C(F)(F)F` (stereo unspecified), the growth inhibition in assay [1] is -7.7%; in assay [2] it was -39.5%; in assay [3] it was -18.3%; in assay [4], 4.45%; in assay [5] it was -16.8%; in assay [6], -23.6%.
As for `CSc1nc(-c2ccc([N+](=O)[O-])cc2)oc1/N=C/c1ccc([N+](=O)[O-])cc1`, the growth inhibition in assay [1] was -8.45%; in assay [2] it was -9.65%; in assay [3] it was -14.6%; in assay [4] it was -29.1%; in assay [5], 3%; in assay [6], 4.35%.
Take `ON(Cc1ccccc1)Cc1ccccc1`: the growth inhibition in assay [1] is -3.95%; in assay [2], -26.9%; in assay [3], 12.9%; in assay [4], 12.8%; in assay [5], 9.5%; in assay [6], -19.1%.
`Cc1cccc2c1Oc1ccccc1C2N1C(=O)c2ccccc2C1=O` (stereo unspecified): the growth inhibition in assay [1] is 6.65%; in assay [2] it was 2.5%; in assay [3] it was 4.9%; in assay [4], 25.4%; in assay [5], 9.95%; in assay [6], 6.35%.
Turning to `Cc1c(N)cc2c(c1[N+](=O)[O-])C(C)(C)CC2(C)C`, the growth inhibition in assay [1] is 3.15%; in assay [2] it was -14.1%; in assay [3] it was 1.6%; in assay [4], -5.2%; in assay [5], 11.9%; in assay [6], -0.85%.
With `c1ccc(CC2CCCC(Cc3ccccc3)N2)cc1` (stereo unspecified), the growth inhibition in assay [1] was -1.25%; in assay [2] it was -16.4%; in assay [3], -5.55%; in assay [4] it was -49.3%; in assay [5], 16.1%; in assay [6], 5.1%.
Consider `CC(C)(CO)C(O)C(=O)NCCO` (stereo unspecified), for which the growth inhibition is 14.8% in assay [1]; -0.15% in assay [2]; 6.05% in assay [3]; 5.15% in assay [4]; 3.3% in assay [5]; -10.4% in assay [6].
Turning to `CC(=O)NCc1cccc([N+](=O)[O-])c1`, the growth inhibition in assay [1] was 18.4%; in assay [2], -12.9%; in assay [3] it was 27.3%; in assay [4] it was 2.45%; in assay [5] it was 17.7%; in assay [6], 13.2%.
As for `Cc1ccc(C(=N)c2ccccc2Cc2cccc3ccccc23)c2ccccc12`, the growth inhibition is 12.4% in assay [1]; -22.1% in assay [2]; -30.2% in assay [3]; -36.9% in assay [4]; -34.4% in assay [5]; -15.6% in assay [6].
For the molecule `COc1cc(C)cc2c1C(=O)C(Br)=CC2=O`, the growth inhibition was 91.2% (active) in assay [1]; 92.3% (active) in assay [2]; 91.9% (active) in assay [3]; 91.8% (active) in assay [4]; 91.8% (active) in assay [5]; 89.8% (active) in assay [6].
In the case of `S=C1CSc2c(cnc3ccccc23)N1`, the growth inhibition was -4.05% in assay [1]; -6% in assay [2]; 7% in assay [3]; 18.8% in assay [4]; 18.2% in assay [5]; 6.95% in assay [6].
On to `CC1(c2ccccc2)SCCS1`, for which the growth inhibition is 4.9% in assay [1]; 2.05% in assay [2]; -7.7% in assay [3]; -34.3% in assay [4]; -13.9% in assay [5]; -6.4% in assay [6].
